# Measurements taken from PubChem BioAssay (EPA / NIEHS).
# Records with an inconclusive call do not appear. More than one record can exist for a structure, and the calls need not agree. The source made the active and inactive calls. The calls were made as follows, unless noted: active = hit-call score of the fitted dose curve at least 0.9, where 1 is the maximum; inconclusive = response in the unintended direction; inactive = score below 0.9.
# Key:
# [1] = biological target: D(1A) dopamine receptor (Homo sapiens) (UniProt P21728); assay: NVS_GPCR_hDRD1: NovaScreen (NVS) G Protein-Coupled Receptor Assay for human Dopamine Receptor D1 (DRD1) (AID 2283269)
# Procedure, shortened: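 Cell-free radioligand binding to human DRD1 from HEK293 membranes, read 1 h after dosing by filter-based scintillation counting. Loss of signal versus DMSO baseline marks displacement. Primary screen at 25 uM single concentration in duplicate; actives followed up in concentration series.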
# [2] = CEETOX_H295R_11DCORT: CeeTox H295R High-throughput Steroidogenesis Assay for 11-Deoxycortisol (11DCORT) (AID 2283432; active = hit-call score of the fitted dose curve at least 0.9, where 1 is the maximum; inactive = score below 0.9;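 as to AC50: 11-deoxycortisol secreted into the medium measured by LC-MS/MS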); details: actives raise or lower the signal
# Procedure, shortened: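 H295R cells; 10 uM forskolin prestim 48 h; compound in 0.1% DMSO 48 h; media extracted with MTBE; 11-deoxycortisol by LC-MS/MS, 7-point standard curve; gain/loss vs DMSO baseline; viability by MTT in same wells.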
# [3] = CEETOX_H295R_OHPREG: CeeTox H295R High-throughput Steroidogenesis Assay for OH-Pregnenolone (OHPREG) (AID 2283434; active = hit-call score of the fitted dose curve at least 0.9, where 1 is the maximum; inactive = score below 0.9); details: actives raise or lower the signal
# Procedure, shortened: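 Secreted 17alpha-hydroxypregnenolone measured by HPLC-MS/MS after liquid-liquid extraction. Human adrenal H295R cells received 48 h forskolin (10 uM) stimulation before 48 h chemical exposure at 0.1% final DMSO; MTT viability in same wells; bidirectional fit against DMSO.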
# [4] = CEETOX_H295R_OHPROG: CeeTox H295R High-throughput Steroidogenesis Assay for OH-Progesterone (OHPROG) (AID 2283435; active = hit-call score of the fitted dose curve at least 0.9, where 1 is the maximum; inactive = score below 0.9;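 as to AC50: 17alpha-hydroxyprogesterone secreted into medium measured by HPLC-MS/MS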); details: actives raise or lower the signal
# Procedure, shortened: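 Human adrenocortical H295R cells, passage 10 or lower, were treated with chemical for 48 h after forskolin priming, and hormone output in the medium was quantified by LC-MS/MS.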
# [5] = CEETOX_H295R_CORTIC: CeeTox H295R High-throughput Steroidogenesis Assay for Corticosterone (CORTIC) (AID 2283437; active = hit-call score of the fitted dose curve at least 0.9, where 1 is the maximum; inactive = score below 0.9); details: actives raise or lower the signal
# Procedure, shortened: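 Medium corticosterone was quantified by tandem mass spectrometry following 48 hours of chemical exposure (0.1% DMSO) in human H295R cells previously stimulated 48 hours with 10 uM forskolin. Viability checked by MTT; chemicals diluted and retested when viability fell below 70%.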
# [6] = CEETOX_H295R_CORTISOL: CeeTox H295R High-throughput Steroidogenesis Assay for Cortisol (AID 2283438; active = hit-call score of the fitted dose curve at least 0.9, where 1 is the maximum; inactive = score below 0.9;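 also: cortisol secreted into medium quantified by LC-MS/MS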); details: actives raise or lower the signal
# Procedure, shortened: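 Steroidogenesis in H295R, per modified OECD 456: 48 h forskolin (10 uM), then 48 h exposure, 0.1% DMSO. Cortisol by extraction and tandem MS; viability by MTT (570/650 nm); cytotoxic chemicals diluted and re-tested.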
# [7] = CEETOX_H295R_DOC: CeeTox H295R High-throughput Steroidogenesis Assay for DOC (AID 2283439; active = hit-call score of the fitted dose curve at least 0.9, where 1 is the maximum; inactive = score below 0.9); details: actives raise or lower the signal
# Procedure, shortened: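 H295R, fsk 10 uM ×48 h pre, cmpd ×48 h (0.1% DMSO). Media → MTBE extr. → LC-MS/MS, DOC. Bidirectional fit vs DMSO; MTT viability same wells, re-test diluted if <70%.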
# [8] = CEETOX_H295R_ESTRADIOL: CeeTox H295R High-throughput Steroidogenesis Assay for Estradiol (AID 2283440; active = hit-call score of the fitted dose curve at least 0.9, where 1 is the maximum; inactive = score below 0.9;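 also: estradiol secreted into medium quantified by LC-MS/MS after dansyl derivatisation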); details: actives raise or lower the signal
# Procedure, shortened: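 H295R, 48 h forskolin (10 uM) prestim → 48 h compound, 0.1% DMSO final. Estradiol in medium: MTBE extraction, dansyl chloride derivatization, LC-MS/MS. Fit bidirectional vs DMSO baseline; MTT viability in same wells.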
# [9] = CEETOX_H295R_ESTRONE: CeeTox H295R High-throughput Steroidogenesis Assay for Estrone (AID 2283441; active = hit-call score of the fitted dose curve at least 0.9, where 1 is the maximum; inactive = score below 0.9;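 also: estrone secreted into medium measured by LC-MS/MS after dansyl derivatization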;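 as to AC50: human adrenal H295R cells prestimulated with forskolin for two days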); details: actives raise or lower the signal
# Procedure, shortened: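 Forskolin-stimulated H295R cells are treated 48 h with chemical, and estrone in the medium is measured by LC-MS/MS. Activity is fitted in both directions relative to DMSO controls, with chemicals diluted until MTT viability reaches at least 70%.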
# [10] = CEETOX_H295R_PROG: CeeTox H295R High-throughput Steroidogenesis Assay for Progesterone (PROG) (AID 2283442; active = hit-call score of the fitted dose curve at least 0.9, where 1 is the maximum; inactive = score below 0.9;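 as to AC50: human H295R adrenal cells primed with 10 µM forskolin before dosing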); details: actives raise or lower the signal
# Procedure, shortened: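 Progesterone read-out: HPLC-MS/MS on MTBE extracts of conditioned medium after 48 h chemical exposure of forskolin-primed (10 uM, 48 h) H295R cells. Gain or loss of signal was fitted relative to DMSO baseline.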
# [11] = biological target: human Phosphodiesterase 10 (PDE10), PDE10A (gene 10846) (UniProt Q9Y233); assay: NVS_ENZ_hPDE10: NovaScreen (NVS) Enzymatic Assay for human Phosphodiesterase 10 (PDE10) (AID 2283195)
# Procedure, shortened: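 Fluorescence readout after mobility-shift separation of substrate and product, 1 h reaction with recombinant human enzyme. Single-concentration duplicates at 25 uM, then concentration-response up to 50 uM for chemicals reaching threshold; DMSO baseline.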
# [12] = CCTE_Deisenroth_AIME_384WELL_CTox_Active: Cytotoxicity Assessment (CTOX) in CCTE's 384-well Estrogen Receptor Transactivation Assay with AIME metabolic competence (metabolism positive), Deisenroth Lab (AID 2284037);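 also: chemicals first conditioned 2 h by alginate-bound induced rat liver S9 before cells; activity means signal loss indicating cell death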
# Procedure, shortened: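 Cytotoxicity in VM7Luc4E2 breast cells, 24 hour, measured as protease-substrate fluorescence loss, after 2-hour metabolic conditioning with induced rat hepatic S9 in alginate microspheres. Concentrations 0.002 - 200 uM, 10 points, bidirectional fitting.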
# [13] = tested on: Thyroperoxidase (TPO), gene 54314; assay: CCTE_Simmons_AUR_rTPO: CCTE's Amplex UltraRed Assay for Thyroperoxidase (TPO) Inhibition, Simmons Lab (AID 2283662);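 as to AC50: potency for loss of signal meaning inhibition of peroxidase activity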
# Procedure, shortened: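 Rat thyroid microsomal TPO + 25 uM AUR in 200 mM K phosphate; cpd 5 nM–87.5 uM [final], 8 conc, 0.5% DMSO; 300 uM H2O2 starts rxn; 37C dark 30 min; endpoint FI 544/590 nm; n=3.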
# [14] = biological target: Luciferin 4-monooxygenase (Photinus pyralis) (UniProt P08659); assay: CCTE_Simmons_QuantiLum_inhib_2: CCTE's Firefly Luciferase Inhibition Assay, Simmons Lab (AID 2283767)
# Procedure, shortened: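 Eight-point titrations of each chemical, 5 nM–87.5 uM final in 0.5% DMSO, were run in three biological replicates against recombinant luciferase for 30 min at 37C. Bioluminescence signal loss, read on reagent injection, gave the inhibition endpoint.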
# [15] = biological target: Peroxisome proliferator-activated receptor gamma (Homo sapiens) (UniProt P37231); assay: NVS_NR_hPPARg: NovaScreen (NVS) Nuclear Receptor Binding Assay for human Peroxisome Proliferator-activated Receptor gamma (PPARg) (AID 2283370)
# Procedure, shortened: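 FP read-out, 2 h post-dose, cell-free extracted receptor protein. Signal loss vs DMSO negative control = binding activity. Single-conc duplicate HTS at 25 uM; concentration-response follow-up for actives.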
# [16] = biological target: Estrogen receptor (Homo sapiens) (UniProt P03372); assay: OT_ER_ERaERa_1440: Odyssey Thera (OT) 24-hour HEK293T Protein-Complementation Assay for Estrogen Receptor-alpha/-alpha Homodimer (AID 2283349);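 also: hits raise fluorescence above DMSO for agonists and antagonists alike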
# Procedure, shortened: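 HEK293T, stable ERα LBD (aa 310-547) homodimer PCA; 24 h compound exposure; mean fluorescence intensity (nuclear for agonists, nuclear plus cytoplasmic for antagonists) vs vehicle; positive fitting direction, DMSO baseline.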
# [17] = biological target: Estrogen receptor (Homo sapiens) (UniProt P03372); assay: OT_ER_ERaERa_0480: Odyssey Thera (OT) 8-hour HEK293T Protein-Complementation Assay for Estrogen Receptor-alpha/-alpha Homodimer (AID 2283351);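 also: rise in fluorescence from reassembled reporter fragments on ERα LBD homodimer in nucleus or whole cell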
# Procedure, shortened: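 Measures ERα LBD (aa 310-547) homodimer complementation in stably transfected HEK293T at 8 h post-dose, with fluorescence intensity quantified on a laser scanning cytometer relative to DMSO controls.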
# [18] = biological target: Estrogen receptor (Homo sapiens) + Estrogen receptor beta (Homo sapiens) (UniProt P03372+Q92731); assay: OT_ER_ERaERb_1440: Odyssey Thera (OT) 24-hour HEK293T Protein-Complementation Assay for Estrogen Receptor-alpha/-beta Homodimer (AID 2283356);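 also: heteromer of ER alpha and ER beta binding domains; hits raise reporter fluorescence and both agonists and antagonists give an increase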
# Procedure, shortened: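 Readout: mean fluorescence intensity in nucleus (agonists) or nucleus plus cytoplasm (antagonists), read by laser scanning cytometer after 24 h compound exposure of HEK293T cells carrying ERα/ERβ LBD fragment-complementation constructs; DMSO baseline.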
# [19] = biological target: Estrogen receptor (Homo sapiens) (UniProt P03372); assay: OT_ERa_GFPERaERE_0480: Odyssey Thera (OT) 8-hour HeLa Transcription Induction Assay for Estrogen Receptor (AID 2283381; active = hit-call score of the fitted dose curve at least 0.9, where 1 is the maximum; inactive = score below 0.9)
# Procedure, shortened: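 An 8 h HeLa transcription-induction format with a GFP reporter under ERE control, read by fluorescence microscopy; single endpoint fitted positively with DMSO as baseline.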
# [20] = biological target: Estrogen receptor (Homo sapiens) (UniProt P03372); assay: OT_ERa_GFPERaERE_0120: Odyssey Thera (OT) 2-hour HeLa Transcription Induction Assay for Estrogen Receptor (AID 2283382)
# Procedure, shortened: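 Two-hour compound treatment of HeLa cells preceded microscopy imaging of an inducible fluorescent reporter. Image-based quantification gave one endpoint, analysed for signal increase relative to DMSO controls.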
# Sequence of D(1A) dopamine receptor (Homo sapiens) (P21728 whole entry, looked up): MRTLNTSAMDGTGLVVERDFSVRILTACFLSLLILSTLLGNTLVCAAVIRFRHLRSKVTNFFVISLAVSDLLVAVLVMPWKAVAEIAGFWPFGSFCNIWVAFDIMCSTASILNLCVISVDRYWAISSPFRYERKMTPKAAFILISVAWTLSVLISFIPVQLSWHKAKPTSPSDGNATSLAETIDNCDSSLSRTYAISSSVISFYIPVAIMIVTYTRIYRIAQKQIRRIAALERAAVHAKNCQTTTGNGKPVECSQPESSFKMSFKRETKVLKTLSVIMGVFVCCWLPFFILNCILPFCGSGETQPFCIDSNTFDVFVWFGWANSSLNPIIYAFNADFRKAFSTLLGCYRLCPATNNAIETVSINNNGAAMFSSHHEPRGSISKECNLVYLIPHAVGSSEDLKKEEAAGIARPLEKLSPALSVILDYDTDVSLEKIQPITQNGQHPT
# Sequence of Peroxisome proliferator-activated receptor gamma (Homo sapiens) (P37231 whole entry, looked up): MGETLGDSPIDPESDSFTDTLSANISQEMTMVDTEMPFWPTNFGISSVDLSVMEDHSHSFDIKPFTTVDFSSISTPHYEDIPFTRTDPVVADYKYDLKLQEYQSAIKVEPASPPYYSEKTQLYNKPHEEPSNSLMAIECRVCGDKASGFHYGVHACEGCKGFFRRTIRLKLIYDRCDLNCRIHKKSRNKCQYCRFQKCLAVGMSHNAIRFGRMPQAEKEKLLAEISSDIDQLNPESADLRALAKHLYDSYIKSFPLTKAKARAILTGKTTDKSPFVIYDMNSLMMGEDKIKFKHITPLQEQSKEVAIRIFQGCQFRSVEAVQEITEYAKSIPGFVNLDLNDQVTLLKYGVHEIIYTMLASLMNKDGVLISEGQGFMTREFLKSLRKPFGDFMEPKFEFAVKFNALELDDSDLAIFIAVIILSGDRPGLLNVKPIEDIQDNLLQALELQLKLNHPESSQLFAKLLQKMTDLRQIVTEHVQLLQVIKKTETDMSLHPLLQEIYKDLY
# Sequence of human Phosphodiesterase 10 (PDE10), PDE10A (gene 10846) (Q9Y233 whole entry, looked up): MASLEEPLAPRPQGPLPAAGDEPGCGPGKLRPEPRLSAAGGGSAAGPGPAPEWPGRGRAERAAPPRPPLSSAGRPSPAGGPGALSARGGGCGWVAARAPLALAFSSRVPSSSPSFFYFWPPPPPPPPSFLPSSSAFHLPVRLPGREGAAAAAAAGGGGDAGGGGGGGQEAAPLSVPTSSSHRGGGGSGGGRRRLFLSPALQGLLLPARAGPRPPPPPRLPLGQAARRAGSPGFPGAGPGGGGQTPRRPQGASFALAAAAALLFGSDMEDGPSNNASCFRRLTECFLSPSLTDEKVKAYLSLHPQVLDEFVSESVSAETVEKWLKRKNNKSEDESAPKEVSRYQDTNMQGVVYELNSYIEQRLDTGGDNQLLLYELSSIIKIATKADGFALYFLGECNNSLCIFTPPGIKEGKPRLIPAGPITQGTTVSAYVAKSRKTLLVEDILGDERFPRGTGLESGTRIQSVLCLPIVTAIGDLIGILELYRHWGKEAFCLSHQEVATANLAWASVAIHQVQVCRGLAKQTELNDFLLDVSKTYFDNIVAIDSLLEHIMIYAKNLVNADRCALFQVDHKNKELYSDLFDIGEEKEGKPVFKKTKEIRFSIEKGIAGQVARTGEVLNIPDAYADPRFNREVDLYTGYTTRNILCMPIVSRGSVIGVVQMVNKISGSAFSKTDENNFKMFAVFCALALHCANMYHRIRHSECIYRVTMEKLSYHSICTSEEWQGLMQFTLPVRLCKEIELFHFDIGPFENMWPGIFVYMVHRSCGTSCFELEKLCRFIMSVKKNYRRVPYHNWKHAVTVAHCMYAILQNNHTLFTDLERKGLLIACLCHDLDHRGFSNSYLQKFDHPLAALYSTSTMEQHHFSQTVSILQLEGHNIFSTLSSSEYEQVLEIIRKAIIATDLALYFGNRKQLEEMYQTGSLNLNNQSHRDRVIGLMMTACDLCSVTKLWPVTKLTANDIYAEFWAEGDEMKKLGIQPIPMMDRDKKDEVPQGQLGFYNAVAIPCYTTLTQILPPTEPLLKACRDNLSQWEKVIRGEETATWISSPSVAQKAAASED
# Sequence of Luciferin 4-monooxygenase (Photinus pyralis) (P08659 whole entry, looked up): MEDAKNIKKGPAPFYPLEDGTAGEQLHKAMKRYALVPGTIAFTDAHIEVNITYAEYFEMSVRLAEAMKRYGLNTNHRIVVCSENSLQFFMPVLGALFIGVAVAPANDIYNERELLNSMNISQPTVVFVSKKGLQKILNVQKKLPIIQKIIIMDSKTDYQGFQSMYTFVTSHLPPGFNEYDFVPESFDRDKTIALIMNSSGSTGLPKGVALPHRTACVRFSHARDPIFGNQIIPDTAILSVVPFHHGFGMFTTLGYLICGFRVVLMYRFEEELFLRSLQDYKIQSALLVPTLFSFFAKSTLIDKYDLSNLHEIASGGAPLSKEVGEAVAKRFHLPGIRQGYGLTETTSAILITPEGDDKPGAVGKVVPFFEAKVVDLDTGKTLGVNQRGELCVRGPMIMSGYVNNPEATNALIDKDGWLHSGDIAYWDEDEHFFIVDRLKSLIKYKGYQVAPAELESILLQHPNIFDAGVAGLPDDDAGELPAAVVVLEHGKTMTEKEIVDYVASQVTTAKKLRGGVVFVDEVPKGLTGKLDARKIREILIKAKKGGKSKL
# Sequence of Estrogen receptor (Homo sapiens) (P03372 whole entry, looked up, the tested form may be a part): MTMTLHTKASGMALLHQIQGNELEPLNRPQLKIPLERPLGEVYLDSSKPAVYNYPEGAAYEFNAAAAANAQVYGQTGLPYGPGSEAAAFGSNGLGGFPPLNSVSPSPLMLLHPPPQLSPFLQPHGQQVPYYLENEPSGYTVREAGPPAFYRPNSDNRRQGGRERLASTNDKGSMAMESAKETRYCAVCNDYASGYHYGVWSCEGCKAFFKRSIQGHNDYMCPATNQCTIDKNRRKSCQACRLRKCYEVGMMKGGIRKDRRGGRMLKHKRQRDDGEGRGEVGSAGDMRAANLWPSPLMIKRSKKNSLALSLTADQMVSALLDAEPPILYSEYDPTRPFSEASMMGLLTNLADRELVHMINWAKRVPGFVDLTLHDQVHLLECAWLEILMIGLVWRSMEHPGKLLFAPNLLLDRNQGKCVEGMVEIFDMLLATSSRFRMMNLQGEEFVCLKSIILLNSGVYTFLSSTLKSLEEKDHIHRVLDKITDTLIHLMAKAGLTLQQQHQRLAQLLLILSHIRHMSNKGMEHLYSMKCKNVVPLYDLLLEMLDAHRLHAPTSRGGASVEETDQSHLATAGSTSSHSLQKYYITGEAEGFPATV
# Sequence of Estrogen receptor (Homo sapiens) + Estrogen receptor beta (Homo sapiens) (P03372 whole entry, looked up, the tested form may be a part): as above
# Sequence of Estrogen receptor (Homo sapiens) + Estrogen receptor beta (Homo sapiens) (Q92731 whole entry, looked up, the tested form may be a part): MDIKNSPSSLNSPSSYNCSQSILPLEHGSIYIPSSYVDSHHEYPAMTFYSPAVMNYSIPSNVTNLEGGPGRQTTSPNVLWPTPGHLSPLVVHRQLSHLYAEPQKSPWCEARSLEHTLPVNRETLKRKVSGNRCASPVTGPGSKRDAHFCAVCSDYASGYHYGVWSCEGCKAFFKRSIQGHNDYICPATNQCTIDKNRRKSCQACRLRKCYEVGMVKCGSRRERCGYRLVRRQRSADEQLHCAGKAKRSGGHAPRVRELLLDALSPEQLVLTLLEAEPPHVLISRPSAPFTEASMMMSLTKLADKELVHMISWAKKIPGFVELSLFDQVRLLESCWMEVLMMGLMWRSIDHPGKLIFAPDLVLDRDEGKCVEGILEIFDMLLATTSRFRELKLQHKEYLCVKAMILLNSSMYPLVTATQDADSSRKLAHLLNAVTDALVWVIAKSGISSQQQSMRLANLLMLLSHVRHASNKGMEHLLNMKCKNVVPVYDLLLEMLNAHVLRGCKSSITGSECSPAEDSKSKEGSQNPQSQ
compound,measurement,setting,value
CNC(=O)Oc1cc(C)c(SC)c(C)c1,outcome,[1],inactive
same,AC50,[2],39.5 µM (active)
same,outcome,[3],inactive
same,outcome,[4],inactive
same,AC50,[5],21.2 µM (active)
same,outcome,[6],inactive
same,outcome,[7],inactive
same,outcome,[8],inactive
same,outcome,[9],inactive
same,AC50,[10],65.1 µM (active)
Clc1ccc(-c2ccccc2)cc1,outcome,[11],inactive
COC(C)(C)CCC[C@H](C)C/C=C/C(C)=C/C(=O)OC(C)C,outcome,[11],inactive
CCOP(=O)(OCC)Oc1ccc([N+](=O)[O-])cc1,outcome,[3],inactive
same,outcome,[4],inactive
same,outcome,[10],inactive
O=c1c2ccccc2c(=O)c2c1cc(Cl)c1[nH]c3c([nH]c12)c(Cl)cc1c(=O)c2ccccc2c(=O)c13,outcome,[11],inactive
Oc1cc(Cl)ccc1Cl,outcome,[2],inactive
same,outcome,[3],inactive
same,AC50,[4],25.8 µM (active)
same,outcome,[5],inactive
same,outcome,[6],inactive
same,outcome,[7],inactive
same,AC50,[10],30.6 µM (active)
CNC(=N[N+](=O)[O-])NCC1CCOC1 (centres undefined),outcome,[12],inactive
O=S(=O)(O)OOS(=O)(=O)O,outcome,[12],inactive
CCOC(=O)NC(=S)Nc1ccccc1NC(=S)NC(=O)OCC,AC50,[13],16 µM (active)
same,outcome,[14],inactive
O=C(CCl)c1ccccc1,AC50,[13],43.8 µM (active)
same,outcome,[14],inactive
O=C1C(Cl)=C(Cl)C(=O)C(Cl)=C1Cl,AC50,[1],4.01 µM (active)
CC(C)(c1cc(Cl)c(O)c(Cl)c1)c1cc(Cl)c(O)c(Cl)c1,AC50,[15],1.54 µM (active)
same,outcome,[15],inactive
same,AC50,[12],159 µM (active)
O=CNC(N1CCN(C(NC=O)C(Cl)(Cl)Cl)CC1)C(Cl)(Cl)Cl (centres undefined),outcome,[16],inactive
same,outcome,[17],inactive
same,outcome,[18],inactive
same,outcome,[19],inactive
same,outcome,[20],inactive
same,outcome,[8],inactive
same,outcome,[9],inactive
c1ccc(Nc2ccc3ccccc3c2)cc1,outcome,[8],inactive
same,outcome,[9],inactive
c1ccc(P(c2ccccc2)c2ccccc2)cc1,outcome,[16],inactive
same,AC50,[17],60.6 µM (active)
same,AC50,[18],64.4 µM (active)
same,AC50,[15],14.9 µM (active)
same,AC50,[19],84.1 µM (active)
same,AC50,[20],17 µM (active)
C=CCN(CC=C)C(=O)C(Cl)Cl,outcome,[12],inactive
CC(C)(C)C(O)C(Oc1ccc(-c2ccccc2)cc1)n1cncn1 (centres undefined),AC50,[2],0.0464 µM (active)
same,outcome,[3],inactive
same,AC50,[4],0.0566 µM (active)
same,outcome,[5],inactive
same,outcome,[6],inactive
same,outcome,[7],inactive
same,outcome,[8],inactive
same,outcome,[9],inactive
same,outcome,[10],inactive
Cc1ncc(C[n+]2csc(CCO)c2C)c(N)n1,outcome,[11],inactive
O=C=Nc1ccccc1,AC50,[3],0.499 µM (active)
same,outcome,[4],inactive
same,AC50,[10],0.492 µM (active)
same,outcome,[13],inactive
same,outcome,[14],inactive
C=CC(=O)OCC(CC)CCCC (centres undefined),outcome,[13],inactive
same,outcome,[14],inactive
COc1cc(OC)nc(Oc2cccc(Oc3nc(OC)cc(OC)n3)c2C(=O)O)n1,outcome,[15],inactive
same,AC50,[13],34.9 µM (active)
same,outcome,[14],inactive
O=C1C=CC(=O)C=C1,AC50,[1],12.8 µM (active)
Nc1ccccc1,AC50,[13],0.759 µM (active)
same,outcome,[14],inactive
same,outcome,[12],inactive
CC(C)C(=O)Cl,outcome,[11],inactive
same,outcome,[1],inactive
O=P(O)(Oc1ccccc1)Oc1ccccc1,outcome,[16],inactive
same,outcome,[17],inactive
same,outcome,[18],inactive
same,outcome,[19],inactive
same,outcome,[20],inactive
CCc1cccc(C)c1N(C(=O)CCl)[C@@H](C)COC,outcome,[15],inactive
Cc1cc(C)c(C2=C(OC(=O)CC(C)(C)C)C3(CCCC3)OC2=O)c(C)c1,outcome,[16],inactive
same,outcome,[17],inactive
same,outcome,[18],inactive
same,outcome,[15],inactive
same,outcome,[19],inactive
same,outcome,[20],inactive
same,AC50,[2],72.4 µM (active)
same,outcome,[5],inactive
same,AC50,[6],69.2 µM (active)
same,outcome,[7],inactive
same,outcome,[8],inactive
same,AC50,[9],20.7 µM (active)
same,outcome,[12],inactive
CCCC=NO,outcome,[16],inactive
same,outcome,[17],inactive
same,outcome,[18],inactive
same,outcome,[19],inactive
same,outcome,[20],inactive
O=[N+]([O-])C=Cc1ccccc1,AC50,[1],8.25 µM (active)
c1ccc2c(c1)CCCC2,outcome,[16],inactive
same,outcome,[17],inactive
same,outcome,[18],inactive
same,outcome,[19],inactive
same,outcome,[20],inactive
C=CC(=O)OCCO,outcome,[2],inactive
same,outcome,[5],inactive
same,outcome,[6],inactive
same,outcome,[7],inactive
